Results: PubChem BioAssay (EPA / NIEHS)
Active and inactive are the calls of the source. The calls were made as follows: active = hit-call score of the fitted dose curve at least 0.9, where 1 is the maximum; inactive = score below 0.9.

Tests used:
[1] = read-out: TIMP metallopeptidase inhibitor 1 (TIMP1), TIMP1 (gene 7076); assay: BSK_hDFCGF_TIMP1: BioMAP Diversity Plus: hDFCGF Assay for TIMP metallopeptidase inhibitor 1 (TIMP1) Biomarker Activity (AID 2283062); details: primary human foreskin fibroblasts; actives raise or lower the signal
Outline: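 Primary human foreskin fibroblasts in the hDFCGF system were dosed with compound for 24 h, then TIMP-1 was measured by ELISA. Activity was fitted bidirectionally relative to DMSO control; parallel SRB staining assessed cytotoxicity.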

[2] = read-out: Monokine induced gamma interferon (MIG), CXCL9 (gene 4283); assay: BSK_hDFCGF_MIG: BioMAP Diversity Plus: hDFCGF Assay for Monokine induced gamma interferon (MIG) Biomarker Activity (AID 2283063); details: primary human foreskin fibroblasts; actives raise or lower the signal
Outline: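 ELISA read-out of MIG from primary human dermal fibroblasts 24 h post-dosing. Gain or loss of signal fitted bidirectionally, DMSO as baseline.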

[3] = read-out: Matrix Metallopeptidase 1 (MMP1), MMP1 (gene 4312); assay: BSK_hDFCGF_MMP1: BioMAP Diversity Plus: hDFCGF Assay for Matrix Metallopeptidase 1 (MMP1) Biomarker Activity (AID 2283064); details: primary human foreskin fibroblasts; actives raise or lower the signal
Outline: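 Primary human foreskin fibroblasts in the hDFCGF system were dosed with test chemical, and MMP1 was measured by ELISA 24 h later. Values come from bidirectional curve fitting against the DMSO baseline.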

[4] = read-out: Vascular cell adhesion molecule 1 (VCAM1), VCAM1 (gene 7412); assay: BSK_hDFCGF_VCAM1: BioMAP Diversity Plus: hDFCGF Assay for Vascular cell adhesion molecule 1 (VCAM1) Biomarker Activity (AID 2283065); details: primary human foreskin fibroblasts; actives raise or lower the signal
Outline: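 Primary human foreskin fibroblasts (hDFCGF system) were dosed with chemical and VCAM-1 was measured by ELISA 24 h later. Bidirectional curve fitting used DMSO as negative control and activity baseline.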

[5] = read-out: Plasminogen activator inhibitor-1 (PAI1), SERPINE1 (gene 5054); assay: BSK_hDFCGF_PAI1: BioMAP Diversity Plus: hDFCGF Assay for Plasminogen activator inhibitor-1 (PAI1) Biomarker Activity (AID 2283066); details: primary human foreskin fibroblasts; actives raise or lower the signal
Outline: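 Primary dermal fibroblasts (human foreskin), hDFCGF system; compound 24 h; PAI-1 by ELISA; bidirectional fit vs DMSO control.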

[6] = read-out: Intercellular Adhesion Molecule 1 (ICAM1), ICAM1 (gene 3383); assay: BSK_KF3CT_ICAM1: BioMAP Diversity Plus: KF3CT Assay for Intercellular Adhesion Molecule 1 (ICAM1) Biomarker Activity (AID 2283067); details: primary human keratinocytes with fibroblasts; actives raise or lower the signal
Outline: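 Human keratinocyte plus foreskin fibroblast primary co-culture was exposed to chemical for 24 h. ICAM-1 was then quantified by ELISA, and the data were fit bidirectionally against DMSO as the negative control and baseline.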

[7] = read-out: Interferon-gamma inducible Protein 10 (IP10), CXCL10 (gene 3627); assay: BSK_KF3CT_IP10: BioMAP Diversity Plus: KF3CT Assay for Interferon-gamma inducible Protein 10 (IP10) Biomarker Activity (AID 2283068); details: primary human keratinocytes with fibroblasts; actives raise or lower the signal
Outline: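 KF3CT co-culture (keratinocytes + foreskin fibroblasts), 24 h compound, IP-10 by ELISA; bidirectional fit vs DMSO baseline.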

[8] = BSK_KF3CT_SRB: Viability Assessment in the BioMAP Diversity Plus: KF3CT Assay (AID 2283069); details: primary human keratinocytes with fibroblasts;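 also: total protein by sulforhodamine B staining as a cytotoxicity measure; read 24 h after compound addition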
Outline: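 Human primary keratinocyte plus foreskin fibroblast co-culture exposed to chemicals for 24 h. Total protein measured by 0.1% sulforhodamine B staining after 10% TCA fixation, read at 560 nm; bidirectional fitting versus DMSO baseline.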

[9] = read-out: Interleukin-1 alpha (IL1a), IL1A (gene 3552); assay: BSK_KF3CT_IL1a: BioMAP Diversity Plus: KF3CT Assay for Interleukin-1 alpha (IL1a) Biomarker Activity (AID 2283070); details: primary human keratinocytes with fibroblasts; actives raise or lower the signal
Outline: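 Human keratinocyte plus foreskin fibroblast primary co-culture, sampled 24 h after chemical dosing. IL-1a measured by ELISA; responses fitted bidirectionally against DMSO baseline (negative control), so gain or loss of signal both count.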

[10] = read-out: TIMP metallopeptidase inhibitor 2 (TIMP2), TIMP2 (gene 7077); assay: BSK_KF3CT_TIMP2: BioMAP Diversity Plus: KF3CT Assay for TIMP metallopeptidase inhibitor 2 (TIMP2) Biomarker Activity (AID 2283071); details: primary human keratinocytes with fibroblasts; actives raise or lower the signal
Outline: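 Cells: human keratinocytes co-cultured with foreskin fibroblasts. Treat with chemical, 24 h. Measure TIMP-2 by ELISA; fit curves bidirectionally vs DMSO baseline.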

[11] = read-out: Transforming growth factor beta 1 (TGFb1), TGFB1 (gene 7040); assay: BSK_KF3CT_TGFb1: BioMAP Diversity Plus: KF3CT Assay for Transforming growth factor beta 1 (TGFb1) Biomarker Activity (AID 2283072); details: primary human keratinocytes with fibroblasts; actives raise or lower the signal
Outline: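 Primary human skin cells (keratinocytes, foreskin fibroblasts) were co-cultured, exposed to test chemical and sampled at 24 h. TGF-b1 levels were measured by ELISA and fitted bidirectionally relative to DMSO.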

[12] = read-out: Matrix Metallopeptidase 9 (MMP9), MMP9 (gene 4318); assay: BSK_KF3CT_MMP9: BioMAP Diversity Plus: KF3CT Assay for Matrix Metallopeptidase 9 (MMP9) Biomarker Activity (AID 2283074); details: primary human keratinocytes with fibroblasts; actives raise or lower the signal
Outline: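 Keratinocyte plus foreskin fibroblast human primary skin co-culture was dosed with chemical and MMP-9 was quantified by ELISA 24 h later. Bidirectional curve fitting used DMSO as negative control and activity baseline.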

CD40, CD40 (gene 958) = assay: BSK_LPS_CD40: BioMAP Diversity Plus: LPS Assay for CD40 Biomarker Activity (AID 2283076); details: primary human HUVEC with PBMC; actives raise or lower the signal
Outline: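 Primary human umbilical vein endothelial cells co-cultured with peripheral blood mononuclear cells, LPS-stimulated, were dosed with chemical and read 24 h later. CD40 levels were measured by ELISA and fitted bidirectionally against DMSO as negative control and baseline.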

[13] = read-out: E-selectin (Homo sapiens) (UniProt P16581); assay: BSK_LPS_Eselectin: BioMAP Diversity Plus: LPS Assay for Eselectin Biomarker Activity (AID 2283077); details: primary human HUVEC with PBMC; actives raise or lower the signal
Outline: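 Human umbilical vein endothelial cells co-cultured with peripheral blood mononuclear cells under LPS stimulation; E-selectin measured by ELISA 24 h after chemical dosing. Activity fitted bidirectionally against DMSO as negative control and baseline.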

[14] = read-out: Interleukin-8 (IL8), CXCL8 (gene 3576); assay: BSK_LPS_IL8: BioMAP Diversity Plus: LPS Assay for Interleukin-8 (IL8) Biomarker Activity (AID 2283078); details: primary human HUVEC with PBMC; actives raise or lower the signal
Outline: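 Human umbilical vein endothelial cells co-cultured with PBMC were stimulated with LPS; IL-8 levels were measured by ELISA 24 h after chemical dosing. Activity was fitted bidirectionally against DMSO as negative control and baseline.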

[15] = read-out: Interleukin-1 alpha (IL1a), IL1A (gene 3552); assay: BSK_LPS_IL1a: BioMAP Diversity Plus: LPS Assay for Interleukin-1 alpha (IL1a) Biomarker Activity (AID 2283080); details: primary human HUVEC with PBMC; actives raise or lower the signal
Outline: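 Human umbilical vein endothelial cells co-cultured with peripheral blood mononuclear cells were LPS-stimulated and exposed to test chemicals for 24 h. IL-1 alpha was quantified by ELISA, with bidirectional curve fitting against DMSO as the negative control and baseline.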

[16] = read-out: Monocyte Chemoattractant Protein-1 (MCP1), CCL2 (gene 6347); assay: BSK_LPS_MCP1: BioMAP Diversity Plus: LPS Assay for Monocyte Chemoattractant Protein-1 (MCP1) Biomarker Activity (AID 2283081); details: primary human HUVEC with PBMC; actives raise or lower the signal;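 as to AC50: co-culture stimulated with LPS; secreted MCP-1 protein quantified by ELISA in culture supernatant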
Outline: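 HUVEC plus PBMC co-culture (human primary cells, LPS system) exposed to test chemical for 24 h; MCP-1 measured by ELISA. Bidirectional curve fitting against DMSO baseline; parallel SRB total-protein staining flags overt cytotoxicity.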

[17] = read-out: C-C motif chemokine 2 (Homo sapiens) (UniProt P13500); assay: BSK_KF3CT_MCP1: BioMAP Diversity Plus: KF3CT Assay for Monocyte Chemoattractant Protein 1 (MCP1/CCL2) Biomarker Activity (AID 2283073); details: primary human keratinocytes with fibroblasts; actives raise or lower the signal
Outline: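 Human keratinocyte plus foreskin fibroblast primary co-culture exposed to chemical for 24 h. MCP-1 levels measured by ELISA. Bidirectional curve fitting relative to DMSO negative control as baseline.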

[18] = read-out: urokinase plasminogen activator (uPA), PLAU (gene 5328); assay: BSK_KF3CT_uPA: BioMAP Diversity Plus: KF3CT Assay for urokinase plasminogen activator (uPA) Biomarker Activity (AID 2283075); details: primary human keratinocytes with fibroblasts; actives raise or lower the signal
Outline: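 Human keratinocyte plus foreskin fibroblast primary co-culture exposed to chemical for 24 h. uPA levels were quantified by ELISA, and activity was fitted bidirectionally against a DMSO negative-control baseline.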

[19] = BSK_LPS_SRB: Viability Assessment in the BioMAP Diversity Plus: LPS Assay (AID 2283079); details: primary human HUVEC with PBMC;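 also: total protein by sulforhodamine B absorbance as a cytotoxicity measure; measured one day after compound addition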
Outline: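 Human umbilical vein endothelial cells co-cultured with PBMC (LPS system) were dosed for 24 h. Total protein was stained with 0.1% sulforhodamine B after 10% TCA fixation, read at 560 nm, and fitted bidirectionally against DMSO baseline.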

Measured: AC50

Chain of E-selectin (Homo sapiens) (P16581 whole entry, looked up): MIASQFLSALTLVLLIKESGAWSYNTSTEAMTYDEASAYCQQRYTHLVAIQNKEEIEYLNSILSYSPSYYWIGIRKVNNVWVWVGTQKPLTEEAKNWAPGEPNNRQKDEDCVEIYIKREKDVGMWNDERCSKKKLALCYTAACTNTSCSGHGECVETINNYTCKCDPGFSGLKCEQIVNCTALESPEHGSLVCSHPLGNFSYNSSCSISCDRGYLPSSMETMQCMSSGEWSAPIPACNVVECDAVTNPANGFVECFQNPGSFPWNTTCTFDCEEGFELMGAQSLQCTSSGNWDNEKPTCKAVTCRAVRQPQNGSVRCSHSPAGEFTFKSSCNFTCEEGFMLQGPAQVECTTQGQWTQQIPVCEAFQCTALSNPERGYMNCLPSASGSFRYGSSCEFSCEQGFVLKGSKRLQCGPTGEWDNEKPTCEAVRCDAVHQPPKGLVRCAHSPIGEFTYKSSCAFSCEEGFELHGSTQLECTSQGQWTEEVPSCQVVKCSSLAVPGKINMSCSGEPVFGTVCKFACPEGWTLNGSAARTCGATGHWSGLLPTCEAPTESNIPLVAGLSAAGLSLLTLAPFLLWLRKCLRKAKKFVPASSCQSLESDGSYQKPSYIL

C[Si]1(C)O[Si](C)(C)O[Si](C)(C)O[Si](C)(C)O1
inactive: [1] | [2] | [3] | [4] | [5] | [6] | [7] | [8] | [9] | [10] | [11] | [12] | CD40, CD40 (gene 958) | [13] | [14] | [15] | [16]

NC(=O)Cn1c(=O)cc(CCN2CCN(c3nccc4sccc34)CC2)c2ccc(F)cc21
inactive: [1] | [2] | [3] | [4] | [5] | [6] | [7] | [8] | [9] | [10] | [11] | [12] | CD40, CD40 (gene 958) | [13] | [14] | [15] | [16]

CCCCc1ccc2c(n1)[C@@H](c1ccc(OC)cc1C[C@H](C)C(=O)O)[C@H](C(=O)O)[C@H]2c1ccc2c(c1)OCO2
inactive: [1] | [2] | [3] | [4] | [5] | [6] | [7] | [8] | [9] | [10] | [11] | [12] | CD40, CD40 (gene 958) | [13] | [14] | [15] | [16]

CNCc1cc(F)ccc1Oc1ccc(Cl)c(Cl)c1
inactive: [1] | [2] | [3] | [4] | [5] | [6] | [7] | [8] | [9] | [11] | [17] | [12] | [13] | [15]
active: [18] 30.5 µM | CD40, CD40 (gene 958) 15 µM | [14] 15.7 µM | [19] 30 µM | [16] 26.2 µM

FC(F)(F)C(F)(F)C(F)(F)C(F)(F)C(F)(F)C(F)(F)CCI
inactive: [1] | [2] | [3] | [4] | [5] | [6] | [7] | [8] | [9] | [10] | [11] | [12] | CD40, CD40 (gene 958) | [13] | [14] | [19] | [15] | [16]

Cc1ccc(N(C)C)cc1
inactive: [1] | [2] | [3] | [4] | [5] | [6] | [7] | [8] | [9] | [11] | [17] | [12] | [18] | CD40, CD40 (gene 958) | [13] | [14] | [19] | [15] | [16]

COCCOCCOC
inactive: [1] | [2] | [3] | [4] | [5] | [6] | [7] | [8] | [9] | [10] | [11] | [12] | CD40, CD40 (gene 958) | [13] | [14] | [19] | [15] | [16]

CCCCOC(=O)CCCCCCCCC(=O)OCCCC
inactive: [1] | [2] | [3] | [4] | [5] | [6] | [7] | [8] | [9] | [11] | [17] | [12] | [18] | CD40, CD40 (gene 958) | [13] | [14] | [15] | [16]
